HT1080NT lethal: kills 2HG-producing HT-1080-NT fibrosarcoma cells | HT-1080-NT fibrosarcoma viability, CellTiter-Glo ATP luminescence, 48 h | Potency, µM (titrated, usually from 46.1 µM), usual class: cytotoxic | 1.6% of 360,000 active;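 also: NT is the 2HG producing partner of a matched IDH1 knockdown line; nearly all actives have a fitted effect of over 55% in size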
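Fibrosarcoma NT cells, 750 per well in 5% FBS RPMI, were exposed to compound for 48 hours. Viability: CellTiter-Glo luminescence.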
KB-3-1 tox: kills parental KB-3-1 adenocarcinoma cells. 1.4% of 400,000 active. KB-3-1 viability, CellTiter-Glo ATP luminescence, 72 h. Potency, µM (highest dose often 46.1 µM), actives largely listed as cytotoxic; also: nearly all actives have a fitted effect of over 60% in size
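Parental KB-3-1 viability, qHTS format: 72 h compound exposure, 37 °C; CellTiter-Glo; media-only wells and DMSO plates as controls; concentration-effect fits on corrected data.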
HT1080 IDH1KD tx: HT-1080 IDH1 knockdown cell toxicity (counter line). HT-1080 IDH1 knockdown viability, ATP luminescence, 48 h. AID 686971. Potency, µM (doses to about 46.1 µM), actives largely listed as cytotoxic. 2% of 360,000 active
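% activity derives from luminescence (CellTiter-Glo), normalised to DMSO and no-cell wells. HT-1080-IDH1KD cells, 750/well, had 48 h compound exposure at 37 °C.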
DT40 TDP1 CPT: DT40-hTDP1 cell growth loss with CPT. AID 686979. Potency, µM (top dose mostly 46.2 µM), usual class: inhibitors. chicken DT40 Tdp1-/-;hTDP1 cells + 20 nM CPT, ATP luminescence, 48 h. 12% of 420,000 active; also: nearly all actives have a fitted effect of over 55% in size
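Cell growth measured by CellTiter-Glo luminescence after a minimum 48 h, 37 C compound exposure with 20 nM CPT in Tdp1-knockout DT40 cells stably expressing hTDP1, seeded 400/well; qHTS titration format.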
DT40 TDP1 no CPT: qHTS for Inhibitors of human tyrosyl-DNA phosphodiesterase 1 (TDP1): qHTS in cells in absence of CPT; DT40 Tdp1-/- hTDP1 cells, no CPT, ATP luminescence, 48 h; Potency, µM (series often up to 46.2 µM), most hits filed as inhibitors; 15% of 420,000 active; also: nearly all actives have a fitted effect of over 55% in size
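Luminescent ATP content (CellTiter-Glo) served as the growth readout. Knockout chicken DT40 cells expressing human TDP1 were exposed to compounds without camptothecin for a minimum 48 hr at 37 °C.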
KB-V1 MDR tox: KB-V1 MDR subline cytotoxicity; KB-V1 MDR cells viability, CellTiter-Glo, 72 h; Potency, µM (titrated, usually from 46.1 µM), most hits filed as cytotoxic; 3.4% of 400,000 active; AID 1347076; also: nearly all actives have a fitted effect of over 60% in size
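Readout: CellTiter-Glo luminescence, 10 min after addition. Cells: KB-V1 MDR subline, 72 h at 37 degrees C with compound. Analysis: corrected, normalized data fitted to concentration-effect curves.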
Each line names hits and unclear results; the compound was inactive in the other large screens. An excerpt weighted towards active compounds, which were near 19% of everything screened. Calls follow the shape of the dose curve; as a rule, active = well fitted curve in the direction sought with a large enough effect; inconclusive = small, poorly fitted or top-dose-only effect, or another doubt; inactive = no such curve, though single readings can be large; an effect the other way counts as inactive or inconclusive.

COc1cccc(/C=N/NC(N)=S)c1OCc1ccccc1Cl	HT1080 IDH1KD tx inconclusive, DT40 TDP1 CPT 2.9µM, DT40 TDP1 no CPT 4.1µM
COc1ccc(-c2ccc([C@H]3[C@H]4C=CC[C@@H](C)[C@@H]4C(=O)N3Cc3ccccc3)c(F)c2)cc1	HT1080NT lethal inconclusive, HT1080 IDH1KD tx inconclusive, DT40 TDP1 CPT inconclusive, DT40 TDP1 no CPT 20.6µM
CN(N=O)C(=O)N[C@H]1C(O)C(O)C(CO)O[C@@H]1O (stereo partly specified)	none (no result: HT1080NT lethal, KB-3-1 tox, HT1080 IDH1KD tx, KB-V1 MDR tox)
COc1ccc(NC(=O)COc2cccc3c2CCN(Cc2cccnc2)C3=O)cc1	DT40 TDP1 CPT inconclusive, DT40 TDP1 no CPT inconclusive
Cc1cc(N2CCCC2=O)ccc1S(=O)(=O)Nc1c(C)nn(C)c1C	DT40 TDP1 CPT inconclusive, DT40 TDP1 no CPT 9.2µM, KB-V1 MDR tox inconclusive
CC(C)Cn1cc(NC(=O)N2CCN(c3cccc(Cl)c3)CC2)c2ccccc2c1=O	DT40 TDP1 CPT 7.3µM, DT40 TDP1 no CPT inconclusive (no result: HT1080NT lethal, HT1080 IDH1KD tx)
COc1cccc(C(c2nnnn2C2CCCCC2)N2CCN(C/C=C/c3ccccc3)CC2)c1OC (stereo unspecified)	HT1080NT lethal inconclusive, KB-3-1 tox inconclusive, HT1080 IDH1KD tx inconclusive, DT40 TDP1 CPT 16.4µM, DT40 TDP1 no CPT 13µM, KB-V1 MDR tox inconclusive
CCN(CC)S(=O)(=O)c1cccc(-c2nnc(SCc3nc4ccccc4s3)o2)c1	KB-3-1 tox inconclusive, DT40 TDP1 CPT inconclusive, DT40 TDP1 no CPT 21µM, KB-V1 MDR tox inconclusive
CCOc1cccc(/C=C(\C#N)C(=O)NC2CC2)c1	DT40 TDP1 CPT inconclusive
CCC(CC)C(=O)Nc1nc(-c2ccc3c(c2)CCN3C(=O)C2CC2)c(C)s1	KB-3-1 tox inconclusive, DT40 TDP1 CPT inconclusive, DT40 TDP1 no CPT 23µM
Cc1ccc(-c2nc(CCNC(=O)C(=O)Nc3ccc(C)c(C)c3)cs2)cc1	none (no result: HT1080NT lethal, KB-3-1 tox, HT1080 IDH1KD tx, KB-V1 MDR tox)
Cc1cn(CC(=O)NCc2ccc3c(c2)OCO3)c(=O)[nH]c1=O	none
COC1=Nc2ccccc2N2CCN=C12	HT1080 IDH1KD tx inconclusive
Cc1ccc(CN=c2c([N+](=O)[O-])nn(-c3ccc(Cl)cc3)n2O)cc1	DT40 TDP1 CPT inconclusive, DT40 TDP1 no CPT inconclusive, KB-V1 MDR tox inconclusive
O=C(Nc1ccc2c(c1)OCCO2)C(c1ccncc1)n1c(=O)c(-c2ccco2)nc2ccccc21 (stereo unspecified)	DT40 TDP1 CPT 10µM, DT40 TDP1 no CPT inconclusive
Cn1nc(N2CCN(S(=O)(=O)c3ccccc3)CC2)c(=O)n(C)c1=O	DT40 TDP1 CPT inconclusive, DT40 TDP1 no CPT inconclusive
Cc1ccc(NC(=O)CN(C)C(=O)c2cc(-c3ccccc3)nn2-c2ccccc2)cc1	DT40 TDP1 CPT inconclusive, DT40 TDP1 no CPT inconclusive, KB-V1 MDR tox inconclusive
CCN(CC)C1=CC2=CC(=C(C#N)C#N)CCC2CC1 (stereo unspecified)	DT40 TDP1 no CPT inconclusive, KB-V1 MDR tox inconclusive
Cc1c(NC(=O)COC(=O)C(c2ccc(Cl)cc2)C(C)C)c(=O)n(-c2ccccc2)n1C (stereo unspecified)	KB-3-1 tox inconclusive, DT40 TDP1 CPT inconclusive, DT40 TDP1 no CPT inconclusive, KB-V1 MDR tox 8.2µM
COc1ccc(-c2nnc(SCC(=O)Nc3cc(C)on3)n2N)cc1OC	none
COc1ccc(NC(=O)c2ccc3nc(CCc4ccccc4)oc3c2)cc1	DT40 TDP1 CPT inconclusive, DT40 TDP1 no CPT inconclusive (no result: HT1080NT lethal, HT1080 IDH1KD tx)
OC(CNCC1COc2ccccc2O1)COc1ccccc1F (stereo unspecified)	none
Cc1ccccc1OCC(=O)Nc1ccc(OCc2cc(=O)n3ccsc3n2)cc1	KB-V1 MDR tox inconclusive (no result: HT1080NT lethal, HT1080 IDH1KD tx)
COc1ccc(C(C)(O)c2nc(-c3cccc(C#N)c3)cs2)cc1 (stereo unspecified)	KB-3-1 tox inconclusive, HT1080 IDH1KD tx inconclusive, DT40 TDP1 CPT 13µM, DT40 TDP1 no CPT 20.6µM
NC(=S)N=Nc1c(O)n(Cc2ccccc2)c2ccccc12	DT40 TDP1 CPT 5.8µM, DT40 TDP1 no CPT 6.51µM
Cc1ccc(Cn2c(C)c(C(=O)NCc3cccc(C(F)(F)F)c3)sc2=O)cc1	KB-V1 MDR tox inconclusive
COc1ccc(C=C(c2nc3ccccc3s2)c2nc3ccccc3s2)cc1O	HT1080NT lethal inconclusive, HT1080 IDH1KD tx inconclusive, DT40 TDP1 CPT inconclusive, DT40 TDP1 no CPT 20.6µM, KB-V1 MDR tox inconclusive
CC1CCCC(C)N1C(=O)COC(=O)c1c[nH]c2ccccc12 (stereo unspecified)	DT40 TDP1 no CPT 3.26µM
